# About 83,000 compounds went through this panel and 20% of them were active in at least one assay; those are over-represented in the sample as a whole.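 For each line, cells grew in 96-well plates with the test compound present at a single concentration for 48 hours.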 Values without a mark were called inactive. Activity calls are given as the source filed them. The calls were made as follows: active = growth percent below 10; inactive = the rest.
# Legend:
# Assay in all cases: NCI-60 one-dose screen, 48 h (100 = growth as untreated, 0 = no growth, -100 = all killed)
# Conditions in all cases: 10 µM unless noted
# HCT-15 colon = tested on: HCT-15 colon
# HT29 colon = tested on: HT29 colon
# SNB-19 CNS = tested on: SNB-19 CNS
# U251 CNS = tested on: U251 CNS
# PC-3 prostate = tested on: PC-3 prostate
# SK-MEL-5 melanoma = tested on: SK-MEL-5 melanoma
# UACC-62 melanoma = tested on: UACC-62 melanoma
# LOX IMVI melanoma = tested on: LOX IMVI melanoma
# SK-MEL-28 melanoma = tested on: SK-MEL-28 melanoma
# SK-MEL-2 melanoma = tested on: SK-MEL-2 melanoma
# EKVX NSCLC = tested on: EKVX NSCLC
# SN12C renal = tested on: SN12C renal
# UO-31 renal = tested on: UO-31 renal
# TK-10 renal = tested on: TK-10 renal
# ACHN renal = tested on: ACHN renal
# CAKI-1 renal = tested on: CAKI-1 renal
# A498 renal = tested on: A498 renal
# CCRF-CEM leukemia = tested on: CCRF-CEM leukemia
# MOLT-4 leukemia = tested on: MOLT-4 leukemia
Structure (SMILES),growth (HCT-15 colon),growth (HT29 colon),growth (SNB-19 CNS),growth (U251 CNS),growth (PC-3 prostate),growth (SK-MEL-5 melanoma),growth (UACC-62 melanoma),growth (LOX IMVI melanoma),growth (SK-MEL-28 melanoma),growth (SK-MEL-2 melanoma),growth (EKVX NSCLC),growth (SN12C renal),growth (UO-31 renal),growth (TK-10 renal),growth (ACHN renal),growth (CAKI-1 renal),growth (A498 renal),growth (CCRF-CEM leukemia),growth (MOLT-4 leukemia)
NC(=S)N/N=C(/CCN1CCCC1)CC(C1=C(O)C2=CCCCC2OC1=O)c1ccccc1 (stereo not drawn),75.6%,36.2%,109%,88%,85.6%,98.3%,97.4%,56%,99.6%,93.2%,63.3%,85.3%,64.5%,120%,89.4%,98.6%,109%,48.9%,64.8%
CCN(CC)CCC(CNc1c2ccc(Cl)cc2nc2ccc(OC)cc12)c1ccccc1 (stereo not drawn),-18.4% (active),-36.1% (active),5.5% (active),-59.1% (active),17.6%,-97.9% (active),-61.2% (active),-25.4% (active),-100% (active),-71.2% (active),52.1%,16.8%,-95.2% (active),-11% (active),-95% (active),-40.5% (active),88.8%,0.732% (active),-7.09% (active)
Cn1c(=O)cc(NC(=O)CN2CCN(c3cc4c(cc3F)c(=O)c(C(=O)O)cn4C3CC3)CC2)[nH]c1=O,99%,103%,98.4%,101%,95.2%,101%,96.3%,99.5%,107%,107%,92.9%,97.4%,88.7%,105%,99.9%,88.2%,102%,103%,107%
COc1ccc(-c2nc(/C=N/Nc3cc(C)nc4ccc(Cl)cc34)c(C)o2)cc1,-91.5% (active),-96.1% (active),-90.4% (active),-95.9% (active),-73.1% (active),57%,14.5%,-97% (active),-41.3% (active),101%,-19.4% (active),-92.9% (active),-98.4% (active),-36.1% (active),-100% (active),-85.6% (active),73%,-54.3% (active),-46.7% (active)
CC(C)(C)NCCC(O)c1cc2c(Cl)cc(Cl)cc2c2cc(C(F)(F)F)ccc12 (stereo not drawn),-70.5% (active),-80.3% (active),-70.9% (active),-94.2% (active),-92.3% (active),-63.2% (active),-77.3% (active),-70.7% (active),-91.6% (active),-69.5% (active),-63.9% (active),-80.1% (active),-88.8% (active),-85.7% (active),-75.9% (active),-68.2% (active),16.5%,-50.7% (active),-61.9% (active)
COc1ccc(NC(=O)c2c(Nc3ccc(OC)cc3OC)n[nH]c2N)c(OC)c1,104%,102%,90.3%,96.4%,90.6%,79.9%,68%,101%,96.6%,102%,89.1%,90%,69.7%,117%,95%,94.9%,114%,110%,78.8%
CCOC(=O)c1c(/N=C2\SC(=O)/C(=C\C(=O)OC)N2NC)sc2c1CCN(C(=O)OCC)C2,95.9%,99%,99.2%,101%,94.8%,99.5%,97.7%,94.2%,101%,92.5%,89.1%,98.9%,87%,121%,102%,103%,110%,101%,106%
NC(=O)c1c(NC(=S)Nc2ccc(OC(F)(F)F)cc2)sc2c1CCC1(C2)OCCO1,97.5%,95.6%,97.5%,97.2%,92.6%,98.2%,77.1%,98%,104%,93.9%,93.1%,95.4%,88%,106%,99.9%,93.6%,90.4%,93.8%,87.3%
CC(=O)Oc1csc(N(C(C)=O)c2cccc(C(F)(F)F)c2)n1,94.4%,102%,97.8%,88.3%,85.6%,92.1%,89.2%,92.3%,103%,96.7%,46.1%,89.6%,91%,108%,102%,98.4%,85.2%,60.9%,104%
Cc1nc2cncc(C#Cc3cncc(C(=O)Nc4ccc(CN5CCN(C)CC5)c(C(F)(F)F)c4)c3)c2nc1C,8.31% (active),3.88% (active),49.7%,36%,25.6%,-18.1% (active),-32% (active),-77.9% (active),-8.83% (active),-47.7% (active),6.58% (active),4.16% (active),-12.5% (active),17.5%,-5.33% (active),-28.4% (active),-36.9% (active),16.2%,21.1%
C1=Cc2ccccc2N(c2nnc(-c3ccccc3)o2)c2ccccc21,45.8%,102%,96.7%,66.8%,60.6%,72%,86.4%,79.9%,98.2%,108%,94.3%,96.2%,83.9%,114%,95.1%,83.3%,80%,–,83.5%
CC(C)(C)n1cc(-c2ccnc(NCCCNS(=O)(=O)c3ccc(F)cc3)c2)c(-c2cccc(O)c2)n1,0.588% (active),13.9%,71.3%,50.5%,27.5%,13.3%,59.8%,-51.5% (active),39.2%,52.2%,49.8%,53.4%,59.4%,97.6%,38.2%,55%,59%,35.7%,34.2%
C=C(C)[C@@H]1CC[C@]2(C(=O)O)CC[C@]3(C)[C@H](CC[C@@H]4[C@@]5(C)C[C@@H](CC#Cc6ccc(C(F)(F)F)cc6)[C@H](O)C(C)(C)[C@@H]5CC[C@]43C)[C@@H]12,36.2%,15.7%,30.8%,-4.28% (active),-52.2% (active),-32.9% (active),-31.5% (active),-53.5% (active),-40.8% (active),-27% (active),24.3%,17.6%,41%,38.2%,31.2%,50%,-36.1% (active),-2.71% (active),4.32% (active)
O=C1/C(=C/c2ccccc2)CN(C(=O)CCN2CCC(=NO)CC2)C/C1=C\c1ccccc1,-42.7% (active),-81% (active),-18.6% (active),-52.7% (active),-7.51% (active),-59.2% (active),-59.7% (active),-90.7% (active),-27.4% (active),55.2%,1.08% (active),-18.6% (active),-84% (active),0.636% (active),-11% (active),-6.16% (active),80%,-2.62% (active),8.95% (active)
CCO/C=N/C1=C(C#N)C(c2ccc(Cl)cc2)c2c(c3ccc(C)cc3[nH]c2=O)O1 (stereo not drawn),91.1%,80.5%,84.7%,90.3%,83.5%,87.1%,67.6%,86.8%,101%,101%,69.5%,85.5%,49.6%,116%,78.5%,49.7%,66.1%,87.3%,95.6%
Cc1ccc(-c2nc(C#N)c(S(=O)(=O)n3nc(-c4ccccc4)cc3N)o2)cc1,67.6%,56%,93.7%,96.7%,101%,99.8%,94.3%,28%,108%,99.4%,99%,90.2%,92%,18.1%,25.3%,-41.1% (active),126%,4.2% (active),1.21% (active)

# Source: PubChem BioAssay (NCI)
